Screening data (PubChem BioAssay)
LMP1 NFkB inh – EBV LMP1-driven NF-kappaB luciferase reporter inhibitors, primary screen, cell-based, luminescence, single point; AID 504558, 2011; 0.69% of 350,000 active; LMP1-induced NF-kappaB luciferase reporter cells; inhibition, % at 12.5 µM; in the data active = inhibition above about 41%;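 also: 0% = neutral control wells and 100% = reference inhibitor control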
Shn3 3UTR inh – reduction of Shn3 3'UTR firefly luciferase signal, primary screen, Schnurri-3 inhibitor project, cell-based, Clone20 osteoblasts, set 2; Clone20 osteoblast Shn3 3'UTR firefly luciferase, 24 h; inhibition, % at 12.5 µM; 0.52% of 360,000 active;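 active = mean inhibition of at least 75% with every replicate also reaching 75%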;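 also: 0% = median of neutral control wells and 100% = pilot-screen positive control compound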
KKLEB tox – cytotoxicity in KKLEB CF airway cells, primary screen, cytotoxicity control for CF NF-kB inhibitor project, cell-based, uHTS, fluorescence assay plates; 0.36% of 360,000 active; activity change (cytotoxicity), % at 5 µM; KKLEB CF airway cells viability, ATPlite luminescence, overnight; active compounds read low; cells stimulated with P. aeruginosa culture filtrate;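 active = corrected activity change at or below -50% at 5 µM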
CF NFkB inh – inhibitors of PAF-induced NF-kB signaling, primary screen, cell-based, GFP fluorescence, uHTS | inhibition, % at 5 µM | KKLEB NF-kB-GFP reporter, GFP fluorescence overnight | AID 588850, 2011 | 0.86% of 360,000 active;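 active = at least 50% inhibition at 5 µM, scaled per plate between neutral and stimulator controls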;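 also: PAF is a Pseudomonas aeruginosa culture filtrate used as stimulus; plate controls were PAF-stimulated DMSO wells for no effect and unstimulated DMSO wells for full effect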
Peg3 prom inh-1 – Peg3 promoter-driven luciferase inhibitors, primary screen, cell-based, HeLa, luciferase luminescence; AID 588405, 2011; HeLa PEG-Prom luciferase reporter, overnight; 1.7% of 360,000 active; inhibition, % at 20 µM;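 active = inhibition of at least 50% at 20 µM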
HIF-2a inh – HIF-2a reporter inhibitors, primary screen, luminescence, 786-0 RCC cells. inhibition, % at 18.8 µM. 0.72% of 360,000 active. 786-0 RCC cells HIF-2a reporter, luciferase luminescence, overnight;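 active = inhibition of the luminescence signal of 40% or more relative to plate controls, in a single-dose primary screen at 18.75 µM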
Peg3 prom inh-2 – Peg3 promoter reporter inhibitors, retest, confirmation, cell-based, HeLa, luciferase reporter, single concentration. inhibition, % at 20 µM. HeLa PEG-Prom luciferase reporter, luminescence, overnight. AID 602417, 2012. shares compounds with Peg3 prom inh-1. 84% of 1,300 active;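 active = at 20 µM dose, 40% or more inhibition averaged across four replicates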
The depositor's hits bear a star; · = not tested or not shown; ! = not active in a repeat. Sampled rows, rich in hits. Any-hit rate of the full collection: about 2.9%.

SMILES	LMP1 NFkB inh	Shn3 3UTR inh	KKLEB tox	CF NFkB inh	Peg3 prom inh-1	HIF-2a inh	Peg3 prom inh-2
CC(C)C(=O)NC(c1ccc(N(C)C)cc1)c1c(O)ccc2ccccc12 (stereo unspecified)	-10	·	-4	-2	20	16	·
COc1ccc(-c2sc3ccccc3c2-c2ccc(OCCN3CCCCC3)cc2)cc1	-11	-12	-14	30	96*	6	79*
C=CCNCCOCCOc1ccccc1-c1ccccc1	2	-7	9	-1	10	4	·
Cc1ccccc1NC(=O)CCC(=O)OCC(=O)c1cccc([N+](=O)[O-])c1	2	1	0	4	10	15	·
Cc1cc(Cl)n2ncc(-c3ccccc3)c2n1	-16	-138	-7	10	87*	-156	68*
CC(=O)NC(c1ccccc1)c1cc(Cl)c2cccnc2c1O (stereo unspecified)	35	69	13	-4	51*	16	65*
COc1ccccc1CNC(=O)C1CCN(S(=O)(=O)c2ccc(N3CCCC3=O)cc2)CC1	1	-6	-21	17	9	2	·
CC(=O)C1(O)CCC2C3CC(C)C4=CC(=O)CCC4(C)C3CCC21C (stereo unspecified)	·	0	16	48	-1	11	·
O=C(NCc1ccc(Cl)cc1)c1cccnc1	-36	-2	-8	-6	-9	13	·
Cc1ccc(NC(=O)c2sc3nc(C)nc(N4CCN(c5ccccn5)CC4)c3c2C)c(C)c1	4	15	-12	28	16	15	·
O=C(c1ccc(S(=O)(=O)N2CCCCC2)cc1)N1CCN(c2ccccc2)CC1	-9	-1	5	7	-16	8	·
Cc1cccc(C)c1-n1nnnc1C1(C)CCC(=O)N1CCc1ccc(O)cc1 (stereo unspecified)	·	·	·	·	·	3	·
Cc1c(C)c2cccnc2c2ncccc12	86*	83	-28	13	57*	-15	43*
Cc1ccc(Cl)cc1Nc1nc(-c2sc(NC(=O)c3ccco3)nc2C)cs1	9	8	-13	-28	90*	8	88*
COc1ccc(-c2nc3c(C(=O)NCCN(C)C)cccc3c3ccccc23)cc1	-1	-32	-1	-126	95*	1	99*
CCCCN(C(C)=O)c1c(N)n(CCC)c(=O)n(CC(=O)Nc2cc(Cl)cc(Cl)c2)c1=O	-9	-4	-4	-23	13	7	·
Cn1cnc([N+](=O)[O-])c1Sc1nc(N)nc2c1ncn2C1OC(CO)C(O)C1O (stereo unspecified)	-10	23	1	10	61*	21	64*
O=C(COC(=O)c1c2c(nc3ccccc13)/C(=C\c1cccs1)CCC2)Nc1ccccc1	-25	47	15	-38	55*	16	60*
Nc1nonc1-n1nnc(C(=O)N/N=C/c2cccc(Cl)c2Cl)c1CN1CCCC1	-11	38	3	14	6	7	·
COc1ccccc1Nc1nc(-c2sc(NC(=O)c3ccco3)nc2C)cs1	0	13	-3	32	70*	7	58*
O=C(NCC(c1ccco1)N1CCc2ccccc2C1)C(=O)Nc1ccccc1 (stereo unspecified)	-5	5	15	-13	-20	-27	·
OCCC1CN(Cc2ccccc2-c2ccco2)CCN1C1CCCC1 (stereo unspecified)	-4	6	-1	-4	-9	9	·
O=C(NCCc1ccccc1)c1cc(-c2ccccc2)c(N2CCOCC2)s1	5	13	4	-11	-4	-6	·
O=C(C1=C(O)C(=O)N(Cc2cccnc2)C1c1ccccn1)c1cccs1 (stereo unspecified)	-12	2	4	7	-1	-1	·
COc1ccc(S(=O)(=O)Nc2cccc(-c3ccc4nncn4n3)c2)c(OC)c1	8	-4	-3	10	4	9	·
SMILES	LMP1 NFkB inh	Shn3 3UTR inh	KKLEB tox	CF NFkB inh	Peg3 prom inh-1	HIF-2a inh	Peg3 prom inh-2
Cc1cc(C)c2sc(N(CCCN(C)C)C(=O)c3ccc(S(=O)(=O)N(C)Cc4ccccc4)cc3)nc2c1	-4	5	-11	8	97*	15	98*
COc1cc(NC(=O)c2n[nH]c(=O)c3ccccc23)cc(OC)c1	-6	11	2	-26	-3	-8	·
CC(=O)NC(c1ccc(N(C)C)cc1)c1cc(Cl)c2cccnc2c1O (stereo unspecified)	11	68	-8	36	59*	17	68*
CCN(CC)CCN(C(=O)c1cc2c(ccc3ccccc32)oc1=O)c1nc2cc3c(cc2s1)OCCO3	-17	48	-2	-7	96*	-19	-11
Oc1[nH]c2ccc(Br)cc2c1N=NC(=S)Nc1ccc(F)cc1	13	20	14	-3	65*	22	67*
CCOc1cccc2sc(N(CCCN(C)C)C(=O)c3ccc(S(=O)(=O)N(CC)Cc4ccccc4)cc3)nc12	-21	10	-16	9	95*	-5	97*
CC(=O)N(C1=C(N)C(=O)c2ccccc2C1=O)C(C)C	3	-24	-2	5	-6	6	·
CCOC(=O)C1C(C(=O)NN)C1C(=O)Nc1ccccc1 (stereo unspecified)	-9	-19	-1	-10	0	10	·
COCCn1c(-c2ccc(-c3ccc([N+](=O)[O-])cc3Br)o2)nc2c1c(=O)[nH]c(=O)n2CC(C)C	6	11	-6	19	52*	18	30
C=C(C)C1CC=C(C)/C(=N/NC(=O)CNc2ccc(OCC)cc2)C1 (stereo unspecified)	-14	5	-9	-2	13	-2	·
CCOCCn1ccc2c(OCC(=O)Nc3ccc(OC)c(OC)c3)cccc2c1=O	19	74	-10	0	17	8	·
CCOc1cccc2sc(N(CCCN(C)C)C(=O)c3ccc(S(=O)(=O)N(C)Cc4ccccc4)cc3)nc12	-30	50	-26	26	98*	3	95*
O=C(CNc1ccccc1)N/N=C/c1c(O)ccc2ccccc12	24	91*	-9	3	64*	-2	68*
CC(C)NC(=O)NC(=O)COC(=O)c1c2c(nc3ccccc13)CCC2	8	66	1	18	92*	16	86*
